{"source": "PubChem BioAssay AID1508642", "about": "(National Center for Advancing Translational Sciences (NCATS), 2021)", "note": "About 200 (0.47%) of roughly 43,000 compounds were called active. Another 12% or so got no clear call; they are omitted. The list comes from a sample in which actives are over-represented; it also holds similar structures and randomly drawn compounds. A number with no mark means an inactive call. Calls come from the whole dose curve; as a rule, active = well fitted cell-killing curve with a large enough effect; inconclusive = small, poorly fitted or top-dose-only effect, or effect the other way; inactive = flat fitted curve, though single readings scatter. % is set by controls: 0 for no effect and ±100 for the full control effect."}
{"experiment": "Cell viability qHTS assay in S16 Pmp22-F2sN cells; note: nearly all actives have a fitted effect of over 65% in size", "settings": "S16 Pmp22-F2sN Schwann cells (luciferase reporters placed in the Pmp22 gene) viability, CellTiter-Glo, 24 h; series mostly up to 57.5 µM; activity change, negative = cytotoxicity: at the top concentration", "source_text": "Assay Provider: Jim Inglese Ph.D. National Center for Advancing Translational Science, National Institutes of Health, Rockville, MD CMT is a heterogeneous group of neurological disorders that affect approximately 1 in 2,500 people. In particular, the most common form of CMT, CMT1A is genetically linked to the duplication of the PMP22 gene which leads to Schwann cell overexpression, thus manifesting itself as a typical case of dose-sensitive diseases. To identify small molecule compounds that can mediate the expression of PMP22 we developed a phenotypic assay screening strategy by utilizing genome editing techniques to construct Schwann cell lines containing novel reporter technology to monitor the transcriptional or translational regulation of PMP22. For high sensitivity we use a bioluminescent reporter system embedded in the 3' UTR of the PMP22 gene (S16(c9) Pmp22-F2sN) to identify compounds that inhibit gene expression. […] We can further discriminate the effect of all transcriptionally active molecules on PMP22 translation or stability with an assay that incorporates a short NLuc peptide (HiBiT) at the C-terminus of expressed PMP22 (S16(f8) PMP22-HiBiT) allowing alpha complementation and luminescence detection of membrane-associated PMP22 protein. These assays were screened against the NCATS Sytravon Library Collection. Miniaturization of these assays to 1536-well plate format for quantitative high throughput screening (qHTS) yielded rich data sets immediately from the qHTS assay (S16(c9) Pmp22-F2sN), when compared with data from a cell viability assay (Cell TiterGlo) to identify compounds that decreased the output signals through cellular toxicity to streamline the selection process of actives for subsequent characterization using the HiBiT assay (S16(f8) PMP22-HiBiT).\nCell viability assay in S16 Pmp22-F2sN cells PROTOCOL TABLE (format as described by Inglese J, Shamu CE and Guy RK. 2007) SEQUENCE No. (e.g., 1, 2, 3, etc.); […] (e.g., Cells, Incubation, Reagent, etc.); VALUE and DESCRIPTION. 1. Cells. Add 500-1,000 cells in 4 uL in growth media (DMEM High Glucose, No Phenol Red media + 10% heat-inactivated FBS + 1% Pen/Strep supplemented media) per well into Greiner 1536-well white/solid bottom high base, TC-treated plates. 2. Compounds. Library compounds and controls added at 23nL per well, transferred by Pin Tool. 3. Incubation. Incubate plates at 37C, 5% CO2, 95% RH for 24 h. 4. Reagent. Add 3uL CellTiter-Glo per well of Greiner 1536-well plates. 5. Incubation. Incubate plates at room temperature for 15 min., protect from light. 6. Detector. FLuc luminescence measured using CCD-based camera (Viewlux). NOTES (numbers refer to Sequence numbers above; values are from representative experiments) 6. Luminescence Read: Clear filter; Exposure = 1 sec, Gain = High, Speed = Slow, Binning = 2X REFERENCES: 1. Inglese J, Shamu CE and Guy RK, Reporting data from high throughput screening of small molecule libraries, Nature Chemical Biology, 2007, 3(8): 438-441. doi.org/10.1038/nchembio0807-438 2. Yasgar A, Shinn P, Jadhav A, Auld DS, Michael S, Zheng W, Austin CP, Inglese J and Simeonov A, Compound Management for Quantitative High-Throughput Screening. J. Assoc. Lab. Auto., 2008, 13: 79-89. doi: 10.1016/j.jala.2007.12.004", "units": {"activity change, negative = cytotoxicity": "%"}}
{"smiles": "CC(C)(C)OC(=O)N1CCC(c2c(C(=O)NCCc3ccsc3)cnn2-c2ccc(F)cc2F)CC1", "activity change, negative = cytotoxicity": -27.8}
{"smiles": "Cc1cc(F)ccc1NS(=O)(=O)c1ccc(-n2cccn2)cc1", "activity change, negative = cytotoxicity": -14.3}
{"smiles": "COc1cccc2cc(-c3nc(Cl)c4c5c(sc4n3)CC(C)CC5)c(=O)oc12", "note": "(configuration not stated)", "activity change, negative = cytotoxicity": 6.33}
{"smiles": "Cc1ccc2nc(COc3ccccc3NC(=O)Nc3ccc(F)c(Cl)c3)cc(=O)n2c1", "activity change, negative = cytotoxicity": -13.1}
{"smiles": "Cc1cccc(-n2ccnc2SCC(=O)Nc2cccc3ccccc23)c1C", "activity change, negative = cytotoxicity": -23}
{"smiles": "COc1cccc(N2CCN(S(=O)(=O)c3ccc4c(c3)CCCN4C(C)=O)CC2)c1", "activity change, negative = cytotoxicity": -1.03}
{"smiles": "CCOc1ccccc1CNC(=O)c1cnc2c(-c3ccc(OCC)c(OCC)c3)c(C)nn2c1C", "activity change, negative = cytotoxicity": -2.71}
{"smiles": "CCOc1ccc(N(CC)C(=O)C2CCN(S(=O)(=O)c3cccc4nonc34)CC2)cc1", "activity change, negative = cytotoxicity": 17}
{"smiles": "CCOc1ccccc1NC(=O)Cn1c(=O)n(Cc2ccccc2)c(=O)c2c(C)c(C(=O)N(C)C)sc21", "activity change, negative = cytotoxicity": 5.8}
{"smiles": "COCCNC(=O)CSc1c(C)cnc2c1c(=O)n(C)c(=O)n2C", "activity change, negative = cytotoxicity": 2.19}
{"smiles": "COc1ccc(CC(=O)NCCc2sc3nc(-c4ccc(OC)cc4)nn3c2C)cc1", "activity change, negative = cytotoxicity": -14.4}
{"smiles": "CC(=O)N1CCCc2cc(S(=O)(=O)N3CCCC(C(=O)NCc4ccc(Cl)cc4)C3)ccc21", "note": "(configuration not stated)", "activity change, negative = cytotoxicity": -24.1}
{"smiles": "Cc1ccc(C)c(N2CCN(C(=O)Cn3ncc4c(=O)oc5ccc(C)cc5c43)CC2)c1", "activity change, negative = cytotoxicity": 4.69}
{"smiles": "CNC(=O)CN1C(=O)c2cccnc2Sc2ccccc21", "activity change, negative = cytotoxicity": 0.0311}
{"smiles": "CCOc1ccc(NC(=O)Cn2cc(C(=O)c3ccc(C)cc3)c(=O)c3cc4c(cc32)OCCO4)cc1", "activity change, negative = cytotoxicity": -0.757}
{"smiles": "CCN(CC)CCNC(=O)Cn1ncc2c3ccccc3n(Cc3ccccc3C)c2c1=O", "activity change, negative = cytotoxicity": -15.4}
{"smiles": "CN(CC(=O)Nc1ccccc1F)S(=O)(=O)c1ccc2c(c1)c(=O)n(C)c(=O)n2C", "activity change, negative = cytotoxicity": 15.6}
{"smiles": "O=C(NCCS(=O)(=O)N1CCN(c2ccc(F)cc2)CC1)c1ccccc1Br", "activity change, negative = cytotoxicity": -9.89}
{"smiles": "Cc1ccsc1CN(C(=O)c1oc2ccc(Br)cc2c1C)C1CCS(=O)(=O)C1", "note": "(configuration not stated)", "activity change, negative = cytotoxicity": -28.5}
{"smiles": "Cc1ccc2c(c1)N(C(=O)CCC(=O)NCc1ccccc1F)CC(C)O2", "note": "(configuration not stated)", "activity change, negative = cytotoxicity": 16.2}
{"smiles": "COc1ccc2c(c1)c(=O)c(C(=O)c1ccccc1)cn2CC(=O)Nc1ccc2c(c1)OCCO2", "activity change, negative = cytotoxicity": -17.2}
{"smiles": "CC(C)Oc1ccc(CNC(=O)C2CCN(c3nc4ccccc4n(C)c3=O)CC2)cc1", "activity change, negative = cytotoxicity": 8.64}
{"smiles": "O=C(CN1CCN(Cc2ccc(Cl)cc2)C1=O)NCc1ccc(F)cc1", "activity change, negative = cytotoxicity": 1.11}
{"smiles": "COc1ccc(Cl)cc1NC(=O)c1sc2nc3c(cc2c1N)CN(C)CC3", "activity change, negative = cytotoxicity": 19.1}
{"smiles": "Cc1ccc(C)c(NC(=O)CSC2=Nc3ccccc3N=C(c3ccc(F)cc3)C2)c1", "activity change, negative = cytotoxicity": -2.61}
{"smiles": "COc1ccc(NC(=O)c2sc3nc(-c4cc5cccc(OC)c5oc4=O)[nH]c(=O)c3c2C)cc1", "activity change, negative = cytotoxicity": 6.82}
{"smiles": "COc1cc2nc(SCc3ccc(F)cc3)n3nc(CCn4c(C)nc5ccccc54)nc3c2cc1OC", "activity change, negative = cytotoxicity": -6.47}
{"smiles": "CCOc1ccc(C2C(C(=O)Nc3ccc(Cl)cc3)=C(C)Nc3nc(C(F)(F)F)nn32)cc1", "note": "(configuration not stated)", "activity change, negative = cytotoxicity": -26.8}
{"smiles": "COc1ccc(C2=CC(c3ccccc3Cl)n3nc(-c4ccc(Cl)cc4)nc3N2)cc1", "note": "(configuration not stated)", "activity change, negative = cytotoxicity": -1.8}
{"smiles": "CCOCCn1ccc2c(OCC(=O)NCc3ccc(C)cc3)cccc2c1=O", "activity change, negative = cytotoxicity": -27.9}
{"smiles": "CCCCN(CC)CCCNC(=O)c1nn(C)c2c1CSc1ccccc1-2", "activity change, negative = cytotoxicity": -3.98}
{"smiles": "CC(=O)c1ccc(NC(=O)COc2ccccc2-c2nc(-c3ccccc3)no2)cc1", "activity change, negative = cytotoxicity": 3.1}
{"smiles": "Cc1ccc(-c2nc(S(=O)(=O)c3ccc(C)cc3)c(N3CCCCCC3)o2)cc1", "activity change, negative = cytotoxicity": -18.3}
{"smiles": "COC(=O)c1ccc(-c2nc3cc(NC(C)=O)ccc3o2)cc1", "activity change, negative = cytotoxicity": 5.12}
{"smiles": "Cc1ccccc1NC(=O)Cn1c(=O)n(Cc2ccco2)c(=O)c2ccc(C(=O)NC3CCCC3)cc21", "activity change, negative = cytotoxicity": 7.6}
{"smiles": "CCNS(=O)(=O)c1ccc(NC(=O)CSc2nc(-c3ccco3)cc(C(F)(F)F)n2)cc1", "activity change, negative = cytotoxicity": -17.6}
{"smiles": "COc1ccc(-c2nc(CN3CCC(C(=O)NCCN(CC(C)C)CC(C)C)CC3)c(C)o2)cc1OC", "activity change, negative = cytotoxicity": -2.77}
{"smiles": "COCCN(Cc1ccco1)C(=O)Cn1ncc2c([nH]c3ccccc32)c1=O", "activity change, negative = cytotoxicity": 0.904}
{"smiles": "COc1cc(CNC(=O)c2cc3n(n2)CCCN(Cc2cccc(F)c2)C3=O)cc(OC)c1OC", "activity change, negative = cytotoxicity": 4.68}
{"smiles": "Cc1ccccc1C(=O)Nc1cc(C)c(O)c(-c2nc3ccccc3o2)c1", "activity change, negative = cytotoxicity": 17}
{"smiles": "COc1cccc(CNC(=O)c2ccc3c(c2)N(Cc2ccc(C(F)(F)F)cc2)C(=O)c2ccccc2S3)c1OC", "activity change, negative = cytotoxicity": -5.25}
{"smiles": "Cc1cccc(N2CCN(C(=O)c3cnc(N4CCCC4)nc3C)CC2)c1C", "activity change, negative = cytotoxicity": -0.0488}
{"smiles": "COc1cc(OC)cc(C(=O)Nc2c(C(=O)Nc3ccc(F)cc3)oc3ccccc23)c1", "activity change, negative = cytotoxicity": -0.156}
{"smiles": "CC(NC(=O)CCc1cn(Cc2ccccc2Cl)c2ccccc12)c1ccccc1", "note": "(configuration not stated)", "activity change, negative = cytotoxicity": -3.26}
{"smiles": "CCN(CCCNC(=O)Cn1ncc2c3ccccc3n(C)c2c1=O)Cc1ccccc1", "activity change, negative = cytotoxicity": 3.84}
{"smiles": "CC1CCCCN1CC(=O)N1CCCc2c1c(=O)oc1ccc(OCc3ccccc3)cc21", "note": "(configuration not stated)", "activity change, negative = cytotoxicity": 0.438}
{"smiles": "Cn1c(=O)[nH]c(=O)c2c1nc(NCCc1ccccc1)n2Cc1ccc(F)cc1", "activity change, negative = cytotoxicity": -27.5}
